Laboratory results reported in PubChem BioAssay (Tox21).
Records with an inconclusive call do not appear. A call without a number means that no potency is given here. Active and inactive are the calls of the source. The call rests on the fitted dose curve.

target: Acetylcholinesterase (Homo sapiens) (UniProt P22303); assay: Acetylcholinesterase (AChE) small molecule antagonists: fluorescence cell-based qHTS assay (AID 1347398); details: SH-SY5Y cells; Potency: AChE activity; outcome: AChE activity; series mostly up to 115 µM; further: nearly all actives have a fitted effect of over 50% in size
Text: National Center for Advancing Translational Sciences [NCATS]
Division of Preclinical Innovation [DPI]
U.S. Environmental Protection Agency [EPA]
National Institutes of Environmental Health Sciences [NIEHS]
National Toxicology Program [NTP]
U.S. Food and Drug Administration [FDA]
Acetylcholinesterase (AChE) is the primary cholinesterase in the body that hydrolyzes a key neurotransmitter, acetylcholine. Inhibition of AChE activity can lead to neurotoxicity. Known inhibitors of AChE include organophosphorous pesticides (OP), chemical warfare agents, drugs, and various phytochemicals.
A homogenous cell-based assay using Amplitetrade mark Fluorimetric Acetylcholinesterase Assay Kit *Green Fluorescence* (AAT Bioquest, Sunnyvale, CA) was used to evaluate the chemicals in the Tox21 10K library that inhibit AChE activity. The assay uses Thiolite Green to quantify the thiocholine produced from the hydrolysis of acetylthiocholine by AChE from the SH-SY5Y cells. AChE can hydrolyze acetylthiocholine to create thiocholine. Thiolite Green is fluorescent when reacting with thiocholine. It has spectral properties similar to those of fluorescein. The fluorescence intensity of Thiolite Green is used to measure AChE activity. Its signal can be easily read by a fluorescence microplate reader at Ex/Em = 490/520 nm.
Tox21 Assay Protocol Summary:
For cell-based AChE assay, 2,000 SH-SY5Y cells in 4 uL/well were dispensed into black, clear-bottom 1536-well plates using a Multidrop Combi (Thermo Scientific) dispenser. The assay plates were incubated overnight at 37 C to allow cells to attach to the wells, followed by the transfer of 23 nL compound or DMSO (vehicle control) by a Pintool station (Wako Automation, CA). The plates were incubated for 30 min at 37 C and 5% CO2, followed by the addition of 4 uL of detection cocktail solution (ThioliteGreen, acetylthiocholine) into each well using Flying Reagent Dispenser (Beckman Coulter, CA) and then following 40 min incubation at room temperature. Fluorescent intensity (Ex/Em = 490/520 nm) was measured using an Envision plate reader (PerkinElmer, MA).
Potency means the concentration at half of the fitted maximal effect.

Sequence of Acetylcholinesterase (Homo sapiens) (P22303 whole entry, looked up): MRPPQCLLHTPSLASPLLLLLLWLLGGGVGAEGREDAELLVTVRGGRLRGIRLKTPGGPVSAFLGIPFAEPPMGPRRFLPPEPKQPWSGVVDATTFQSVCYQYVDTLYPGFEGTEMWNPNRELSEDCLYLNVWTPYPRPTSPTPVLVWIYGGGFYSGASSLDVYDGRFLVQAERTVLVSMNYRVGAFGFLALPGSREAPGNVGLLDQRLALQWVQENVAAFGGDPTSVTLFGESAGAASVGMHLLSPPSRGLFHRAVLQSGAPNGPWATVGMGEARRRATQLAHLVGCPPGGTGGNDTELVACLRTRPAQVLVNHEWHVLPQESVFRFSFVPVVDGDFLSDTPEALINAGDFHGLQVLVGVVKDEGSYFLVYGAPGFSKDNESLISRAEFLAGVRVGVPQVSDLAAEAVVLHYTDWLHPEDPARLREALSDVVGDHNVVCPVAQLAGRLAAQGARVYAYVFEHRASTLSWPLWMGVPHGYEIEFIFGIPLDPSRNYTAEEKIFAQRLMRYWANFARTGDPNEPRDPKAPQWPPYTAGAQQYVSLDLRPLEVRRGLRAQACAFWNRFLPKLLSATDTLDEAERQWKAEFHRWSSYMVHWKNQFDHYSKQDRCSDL

| Compound | Potency | outcome | activity change, negative = inhibition |
| --- | --- | --- | --- |
| CC(CN(C)C)CN1c2ccccc2CCc2ccccc21 (stereo not given) | inactive | – | – |
| C/C=C/C(=O)C1=C(C)C=CCC1(C)C | inactive | – | – |
| CN(C)CCOc1ccccc1Cc1ccccc1 | inactive | – | – |
| CCCC[N+](C)(CCCC)CCCC | inactive | – | – |
| c1ccc(CN(Cc2ccccc2)Cc2ccccc2)cc1 | inactive | – | – |
| CC(=O)c1ccc2c(c1)N(CCCN1CCC(CCO)CC1)c1ccccc1S2 | 17.4 µM (active) | – | – |
| CCOc1ccc(N)c([N+](=O)[O-])c1 | inactive | – | – |
| COCCCC/C(=N\OCCN)c1ccc(C(F)(F)F)cc1 | inactive | – | – |
| O=C(O)CCCc1ccccc1 | inactive | – | – |
| C#CCOC(=O)[C@@H](C)Oc1ccc(Oc2ncc(Cl)cc2F)cc1 | inactive | – | – |
| COc1cc(C)ccc1C(C)C | inactive | – | – |
| CC1=NN(c2cccc(S(=O)(=O)O)c2)C(=O)C1 | inactive | – | – |
| C=COCCCC | inactive | – | – |
| CC(C)(C)c1cc(CCC(=O)NCCCCCCNC(=O)CCc2cc(C(C)(C)C)c(O)c(C(C)(C)C)c2)cc(C(C)(C)C)c1O | inactive | – | – |
| OCc1ccccn1 | inactive | – | – |
| C=C1CC[C@H]2O[C@]2(C)CC[C@@H]2[C@@H]1CC2(C)C | inactive | – | – |
| CC(C)OC(=O)c1ccccc1C(=O)OC(C)C | inactive | – | – |
| C=CCn1cc[n+](C)c1 | inactive | – | – |
| O/N=C/C=N/O | inactive | – | – |
| CNCC(O)c1ccc(O)c(O)c1 (stereo not given) | – | inactive | – |

| Compound | Potency | outcome | activity change, negative = inhibition |
| --- | --- | --- | --- |
| CCOC(=O)C(C)(C)C | inactive | – | – |
| C[C@@H]1CC[C@H]2C(C)(C)[C@H]3C[C@@]12CC[C@@]3(C)O | inactive | – | – |
| CCCCc1ccc2cccc(S(=O)(=O)O)c2c1 | inactive | – | – |
| Nc1cnn([C@@H]2O[C@H](CO)[C@@H](O)[C@H]2O)c(=O)n1 | inactive | – | – |
| S=C([S-])NCCNC(=S)[S-].[Mn+2] | 39.9 µM (active) | – | – |
| O=C(OCCc1ccccc1)c1ccccc1 | inactive | – | – |
| ON=C1CCCC1 | inactive | – | – |
| COC(=O)C1CC(=O)C(C(=O)OC)CC1=O (stereo not given) | – | – | 1.15% [at 10.5 µM] (inactive) |
| Cc1ccc(C(C)c2ccc(C)c(C)c2)cc1C | inactive | – | – |
| N=C1N=C(N)c2ccccc21 | inactive | – | – |
| CC[C@@]1(O)C(=O)OCc2c1cc1n(c2=O)Cc2c-1nc1ccccc1c2/C=N/OC(C)(C)C | inactive | – | – |
| CC(=O)Nc1ccccc1C | inactive | – | – |
| CCO[Si](C)(OCC)OCC | inactive | – | – |
| O=C(O)c1cc(-c2ccc(F)cc2F)ccc1O | inactive | – | – |
| CCCCCCCCOCCCN | inactive | – | – |
| C1CCC2(CCCCO2)OC1 | inactive | – | – |
| N#CCCOCCOCCC#N | inactive | – | – |
| COc1cccc2c1C(=O)c1c(O)c3c(c(O)c1C2=O)C[C@@](O)(C(=O)CO)C[C@@H]3O[C@H]1C[C@H](N)[C@H](O[C@@H]2CCCCO2)[C@H](C)O1 | inactive | – | – |
| O=C(O)c1cccnc1C(=O)O | inactive | – | – |
| CC(CC(=O)Cl)CC(C)(C)C (stereo not given) | inactive | – | – |
